# Laboratory results reported in paper PMC7862700, “An all-to-all approach to the identification of sequence-specific readers for epigenetic DNA modifications on cytosine”.
# How the values were obtained:
# Experiment in all cases: DAPPL (digital affinity profiling via proximity ligation, sequencing); 10 mM Tris-HCl pH 7.5, 50 mM NaCl, 1 mM DTT, 4% glycerol, room temperature, 30 min; GST-TFs on glutathione beads, 16-mer random dsDNA library, 0.1% formaldehyde crosslink after washing; high values mean tight binding
# FLI1 = target: T1, FLI1 (Homo sapiens, UniProt Q01543 1-452); details: protein: recombinant; tags: N-terminal GST; dsDNA, one strand shown
# T1 sequence: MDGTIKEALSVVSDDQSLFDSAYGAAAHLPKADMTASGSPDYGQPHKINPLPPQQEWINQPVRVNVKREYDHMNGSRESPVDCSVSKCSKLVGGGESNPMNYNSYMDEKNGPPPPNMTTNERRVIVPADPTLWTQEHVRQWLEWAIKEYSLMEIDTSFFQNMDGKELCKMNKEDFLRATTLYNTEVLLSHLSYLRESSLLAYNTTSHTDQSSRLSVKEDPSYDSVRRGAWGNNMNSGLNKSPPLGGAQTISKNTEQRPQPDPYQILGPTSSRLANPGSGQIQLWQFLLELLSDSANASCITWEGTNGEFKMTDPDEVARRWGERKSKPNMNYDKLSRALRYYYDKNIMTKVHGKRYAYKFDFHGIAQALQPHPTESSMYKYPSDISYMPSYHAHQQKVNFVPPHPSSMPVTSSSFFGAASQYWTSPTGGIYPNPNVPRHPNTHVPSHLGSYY
# Method in brief: (§1)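 A tag-only sample was pooled with DNA-barcoded human transcription factors that had been expressed in yeast as GST fusions and captured on glutathione beads. The pools were incubated for 30 min at room temperature with 200 nmole of a random double-stranded 16-mer DNA library in Tris/NaCl/DTT/glycerol buffer, then washed, crosslinked with 0.1% formaldehyde, proximity-ligated (BsaI/T4 ligase, 1 h, 37 °C), PCR-amplified and sequenced on an Illumina NextSeq500. Binding signal is each hexamer's read frequency for a factor divided by its frequency for the tag-only sample.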
# ELK1 = target: T2, ELK1 (Homo sapiens, UniProt P19419 1-428); details: protein: recombinant; tags: N-terminal GST; dsDNA, one strand shown
# T2 sequence: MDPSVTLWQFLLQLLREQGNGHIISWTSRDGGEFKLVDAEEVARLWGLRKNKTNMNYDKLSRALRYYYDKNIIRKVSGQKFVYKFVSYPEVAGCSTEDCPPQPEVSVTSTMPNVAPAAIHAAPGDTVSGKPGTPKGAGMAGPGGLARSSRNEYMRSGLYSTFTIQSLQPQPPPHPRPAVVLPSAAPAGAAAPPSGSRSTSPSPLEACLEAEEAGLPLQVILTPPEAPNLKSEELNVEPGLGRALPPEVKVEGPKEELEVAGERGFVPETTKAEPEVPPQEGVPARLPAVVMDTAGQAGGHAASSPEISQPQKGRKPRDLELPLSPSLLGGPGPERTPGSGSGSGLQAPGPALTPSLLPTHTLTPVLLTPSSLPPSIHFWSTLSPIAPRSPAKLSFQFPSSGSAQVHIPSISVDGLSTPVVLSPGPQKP
# Method in brief: as §1
# GABPA = target: T3, GABPA (Homo sapiens, UniProt Q06546 1-454); details: protein: recombinant; tags: N-terminal GST; dsDNA, one strand shown
# T3 sequence: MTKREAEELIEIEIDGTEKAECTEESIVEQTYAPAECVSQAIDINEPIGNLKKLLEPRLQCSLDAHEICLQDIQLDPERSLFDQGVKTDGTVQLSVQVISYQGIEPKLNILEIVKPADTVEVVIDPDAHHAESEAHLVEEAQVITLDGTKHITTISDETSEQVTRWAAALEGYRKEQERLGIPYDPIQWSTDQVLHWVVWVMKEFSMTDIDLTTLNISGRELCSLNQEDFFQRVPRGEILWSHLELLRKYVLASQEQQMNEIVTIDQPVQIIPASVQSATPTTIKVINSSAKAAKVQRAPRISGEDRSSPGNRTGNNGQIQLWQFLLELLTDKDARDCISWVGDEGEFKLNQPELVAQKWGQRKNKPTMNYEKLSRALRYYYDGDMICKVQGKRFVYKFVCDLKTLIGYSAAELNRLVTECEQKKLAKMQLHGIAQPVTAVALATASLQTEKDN
# Method in brief: as §1
# ERG = target: T4, ERG (Homo sapiens, UniProt P11308 1-479); details: protein: recombinant; tags: N-terminal GST; dsDNA, one strand shown
# T4 sequence: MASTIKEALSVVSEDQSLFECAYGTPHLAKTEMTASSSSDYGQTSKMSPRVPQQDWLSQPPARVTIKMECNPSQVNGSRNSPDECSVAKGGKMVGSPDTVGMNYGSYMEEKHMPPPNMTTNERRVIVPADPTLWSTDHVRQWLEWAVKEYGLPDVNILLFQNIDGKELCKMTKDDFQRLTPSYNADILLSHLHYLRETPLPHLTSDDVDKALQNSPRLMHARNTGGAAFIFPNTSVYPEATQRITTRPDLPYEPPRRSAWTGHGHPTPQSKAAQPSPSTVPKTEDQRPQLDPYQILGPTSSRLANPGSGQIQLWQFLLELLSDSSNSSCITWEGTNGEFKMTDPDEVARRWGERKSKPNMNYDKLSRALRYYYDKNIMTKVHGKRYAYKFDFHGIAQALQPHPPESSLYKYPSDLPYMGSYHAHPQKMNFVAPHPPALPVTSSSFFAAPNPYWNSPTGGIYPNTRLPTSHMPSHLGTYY
# Method in brief: as §1
# ELF1 = ELF1 (Homo sapiens, UniProt P32519 1-619); details: protein: recombinant; tags: N-terminal GST; dsDNA, one strand shown
# Chain of ELF1 (P32519 whole entry): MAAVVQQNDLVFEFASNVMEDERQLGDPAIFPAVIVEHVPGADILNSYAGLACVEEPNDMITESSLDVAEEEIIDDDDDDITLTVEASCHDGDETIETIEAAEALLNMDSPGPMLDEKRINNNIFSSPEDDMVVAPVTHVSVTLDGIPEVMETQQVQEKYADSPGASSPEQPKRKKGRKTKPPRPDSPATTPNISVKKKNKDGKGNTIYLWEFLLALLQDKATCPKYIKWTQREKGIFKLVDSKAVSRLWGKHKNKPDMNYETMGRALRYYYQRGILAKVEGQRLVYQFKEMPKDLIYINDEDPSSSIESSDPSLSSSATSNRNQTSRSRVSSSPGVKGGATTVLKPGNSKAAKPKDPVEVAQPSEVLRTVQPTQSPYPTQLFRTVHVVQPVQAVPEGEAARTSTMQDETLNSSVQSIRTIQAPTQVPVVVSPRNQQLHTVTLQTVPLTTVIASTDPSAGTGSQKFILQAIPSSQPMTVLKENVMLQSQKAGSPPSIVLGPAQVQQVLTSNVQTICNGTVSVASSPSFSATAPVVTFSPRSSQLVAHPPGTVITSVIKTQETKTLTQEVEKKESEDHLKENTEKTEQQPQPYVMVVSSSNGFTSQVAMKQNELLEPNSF
# Method in brief: as §1
# EHF = target: T5, EHF (Homo sapiens, UniProt Q9NZC4 1-300); details: protein: recombinant; tags: N-terminal GST; dsDNA, one strand shown
# T5 sequence: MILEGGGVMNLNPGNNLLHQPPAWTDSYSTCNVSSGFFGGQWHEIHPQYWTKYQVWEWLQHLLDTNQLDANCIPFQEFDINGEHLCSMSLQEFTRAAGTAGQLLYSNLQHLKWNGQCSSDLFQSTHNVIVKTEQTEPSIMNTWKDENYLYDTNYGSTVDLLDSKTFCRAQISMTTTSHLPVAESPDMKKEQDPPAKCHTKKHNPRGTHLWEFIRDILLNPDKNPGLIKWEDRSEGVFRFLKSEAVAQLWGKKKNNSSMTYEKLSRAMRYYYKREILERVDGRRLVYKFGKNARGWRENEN
# Method in brief: as §1
# SPI1 = SPI1 (Homo sapiens, UniProt P17947 1-270); details: protein: recombinant; tags: N-terminal GST; dsDNA, one strand shown
# Method in brief: as §1
# SPIB = SPIB (Homo sapiens, UniProt Q01892 1-262); details: protein: recombinant; tags: N-terminal GST; dsDNA, one strand shown
# Chain of SPIB (Q01892 whole entry): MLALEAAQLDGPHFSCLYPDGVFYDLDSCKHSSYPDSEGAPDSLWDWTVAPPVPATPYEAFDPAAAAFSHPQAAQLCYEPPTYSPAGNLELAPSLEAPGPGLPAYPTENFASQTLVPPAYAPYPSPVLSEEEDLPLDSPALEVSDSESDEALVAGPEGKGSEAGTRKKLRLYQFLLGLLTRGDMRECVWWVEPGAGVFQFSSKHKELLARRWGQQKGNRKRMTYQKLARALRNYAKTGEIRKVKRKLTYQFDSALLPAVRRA
# Method in brief: as §1
# ELK3 = target: T6, ELK3 (Homo sapiens, UniProt P41970 1-407); details: protein: recombinant; tags: N-terminal GST; dsDNA, one strand shown
# T6 sequence: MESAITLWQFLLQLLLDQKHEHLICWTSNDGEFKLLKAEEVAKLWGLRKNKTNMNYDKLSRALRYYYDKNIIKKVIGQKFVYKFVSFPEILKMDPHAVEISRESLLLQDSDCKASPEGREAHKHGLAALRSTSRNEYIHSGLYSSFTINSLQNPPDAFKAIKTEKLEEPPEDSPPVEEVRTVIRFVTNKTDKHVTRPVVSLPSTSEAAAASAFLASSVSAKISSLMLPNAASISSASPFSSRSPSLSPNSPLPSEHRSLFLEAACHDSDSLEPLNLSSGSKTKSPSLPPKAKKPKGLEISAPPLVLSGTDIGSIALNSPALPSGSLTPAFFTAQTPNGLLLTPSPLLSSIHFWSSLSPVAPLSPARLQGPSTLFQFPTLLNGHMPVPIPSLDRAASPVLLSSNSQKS
# Method in brief: as §1
# FEV = target: T7, FEV (Homo sapiens, UniProt Q99581 1-238); details: protein: recombinant; tags: N-terminal GST; dsDNA, one strand shown
# T7 sequence: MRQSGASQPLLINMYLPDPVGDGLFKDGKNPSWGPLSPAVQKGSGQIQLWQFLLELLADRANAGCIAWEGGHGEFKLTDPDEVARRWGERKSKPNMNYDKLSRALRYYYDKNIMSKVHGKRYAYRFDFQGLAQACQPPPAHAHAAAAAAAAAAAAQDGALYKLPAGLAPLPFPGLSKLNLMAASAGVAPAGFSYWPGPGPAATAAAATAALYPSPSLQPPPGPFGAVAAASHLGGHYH
# Method in brief: as §1
# ETV5 = ETV5 (Homo sapiens, UniProt P41161 1-510); details: protein: recombinant; tags: N-terminal GST; dsDNA, one strand shown
# Chain of ETV5 (P41161 whole entry): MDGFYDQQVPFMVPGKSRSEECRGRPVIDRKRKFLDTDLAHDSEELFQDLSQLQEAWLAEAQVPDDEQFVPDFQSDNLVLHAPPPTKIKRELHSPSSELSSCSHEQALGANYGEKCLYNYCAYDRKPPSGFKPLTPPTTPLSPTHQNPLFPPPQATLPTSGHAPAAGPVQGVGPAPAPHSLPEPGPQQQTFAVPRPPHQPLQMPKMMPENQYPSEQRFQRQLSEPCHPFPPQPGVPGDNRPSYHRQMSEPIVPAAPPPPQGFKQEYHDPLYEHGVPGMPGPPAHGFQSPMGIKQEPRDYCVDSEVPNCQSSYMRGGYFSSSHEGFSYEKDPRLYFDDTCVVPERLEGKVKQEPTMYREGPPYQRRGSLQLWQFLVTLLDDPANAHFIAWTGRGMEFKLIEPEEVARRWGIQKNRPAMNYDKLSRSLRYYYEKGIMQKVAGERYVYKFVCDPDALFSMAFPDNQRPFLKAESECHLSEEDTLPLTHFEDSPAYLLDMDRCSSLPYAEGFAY
# Method in brief: as §1
# HSF1 = HSF1 (Homo sapiens, UniProt Q00613 1-529); details: protein: recombinant; tags: N-terminal GST; chain copies: 3; dsDNA, one strand shown
# Chain of HSF1 (Q00613 whole entry): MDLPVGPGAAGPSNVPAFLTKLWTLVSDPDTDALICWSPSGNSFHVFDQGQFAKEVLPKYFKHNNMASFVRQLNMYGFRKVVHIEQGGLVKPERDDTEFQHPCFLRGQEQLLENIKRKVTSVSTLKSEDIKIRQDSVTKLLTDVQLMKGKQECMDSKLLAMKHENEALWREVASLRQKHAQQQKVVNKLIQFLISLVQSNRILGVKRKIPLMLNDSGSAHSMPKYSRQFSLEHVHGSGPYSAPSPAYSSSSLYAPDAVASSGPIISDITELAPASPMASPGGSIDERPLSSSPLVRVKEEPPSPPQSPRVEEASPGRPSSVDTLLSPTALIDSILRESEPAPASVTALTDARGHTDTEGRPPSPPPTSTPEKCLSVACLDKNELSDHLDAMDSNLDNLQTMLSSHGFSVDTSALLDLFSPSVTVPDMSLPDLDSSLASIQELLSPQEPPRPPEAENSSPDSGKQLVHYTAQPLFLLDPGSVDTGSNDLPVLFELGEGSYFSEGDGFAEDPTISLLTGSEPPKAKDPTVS
# Method in brief: as §1
# SPIC = target: T8, SPIC (Homo sapiens, UniProt Q8N5J4 1-248); details: protein: recombinant; tags: N-terminal GST; dsDNA, one strand shown
# T8 sequence: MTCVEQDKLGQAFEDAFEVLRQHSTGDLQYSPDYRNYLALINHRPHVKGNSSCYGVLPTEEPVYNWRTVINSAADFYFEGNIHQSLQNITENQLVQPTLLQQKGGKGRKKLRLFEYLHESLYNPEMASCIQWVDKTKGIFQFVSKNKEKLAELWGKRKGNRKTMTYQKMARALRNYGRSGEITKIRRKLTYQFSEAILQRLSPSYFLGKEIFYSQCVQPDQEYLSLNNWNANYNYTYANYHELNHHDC
# Method in brief: as §1
# ELF4 = ELF4 (Homo sapiens, UniProt Q99607 1-663); details: protein: recombinant; tags: N-terminal GST; dsDNA, one strand shown
# Chain of ELF4 (Q99607 whole entry): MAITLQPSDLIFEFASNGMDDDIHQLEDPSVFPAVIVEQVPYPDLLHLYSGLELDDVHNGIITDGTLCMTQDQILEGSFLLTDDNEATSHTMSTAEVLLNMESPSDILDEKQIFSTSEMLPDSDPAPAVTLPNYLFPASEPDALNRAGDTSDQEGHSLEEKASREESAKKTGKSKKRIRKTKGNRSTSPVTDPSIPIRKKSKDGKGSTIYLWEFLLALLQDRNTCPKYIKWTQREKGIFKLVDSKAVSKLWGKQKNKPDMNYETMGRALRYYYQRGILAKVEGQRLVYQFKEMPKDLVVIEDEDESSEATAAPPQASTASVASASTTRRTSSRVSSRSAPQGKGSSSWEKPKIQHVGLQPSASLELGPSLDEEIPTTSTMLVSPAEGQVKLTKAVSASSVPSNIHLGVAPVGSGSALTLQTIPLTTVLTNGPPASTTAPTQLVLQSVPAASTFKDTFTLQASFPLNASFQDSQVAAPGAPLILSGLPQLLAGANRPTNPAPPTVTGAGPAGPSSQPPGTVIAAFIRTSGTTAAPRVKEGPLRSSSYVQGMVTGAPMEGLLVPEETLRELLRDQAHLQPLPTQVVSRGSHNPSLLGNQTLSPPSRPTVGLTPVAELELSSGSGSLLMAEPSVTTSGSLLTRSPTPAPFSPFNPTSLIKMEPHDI
# Method in brief: as §1
# ELK4 = target: T9, ELK4 (Homo sapiens, UniProt P28324-2 1-405); details: protein: recombinant; tags: N-terminal GST; dsDNA, one strand shown
# T9 sequence: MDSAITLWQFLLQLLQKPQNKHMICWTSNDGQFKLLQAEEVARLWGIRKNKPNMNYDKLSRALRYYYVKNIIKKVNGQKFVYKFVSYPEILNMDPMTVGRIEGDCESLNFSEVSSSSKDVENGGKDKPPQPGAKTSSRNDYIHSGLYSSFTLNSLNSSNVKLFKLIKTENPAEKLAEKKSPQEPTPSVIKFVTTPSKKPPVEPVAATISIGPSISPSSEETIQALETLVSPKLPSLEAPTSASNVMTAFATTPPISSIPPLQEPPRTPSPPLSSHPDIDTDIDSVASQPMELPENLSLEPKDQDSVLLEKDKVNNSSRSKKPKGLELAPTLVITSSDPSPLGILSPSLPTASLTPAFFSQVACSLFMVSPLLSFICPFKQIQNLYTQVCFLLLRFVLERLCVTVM
# Method in brief: as §1
# ETV2 = target: T10, ETV2 (Homo sapiens, UniProt O00321 1-342); details: protein: recombinant; tags: N-terminal GST; dsDNA, one strand shown
# T10 sequence: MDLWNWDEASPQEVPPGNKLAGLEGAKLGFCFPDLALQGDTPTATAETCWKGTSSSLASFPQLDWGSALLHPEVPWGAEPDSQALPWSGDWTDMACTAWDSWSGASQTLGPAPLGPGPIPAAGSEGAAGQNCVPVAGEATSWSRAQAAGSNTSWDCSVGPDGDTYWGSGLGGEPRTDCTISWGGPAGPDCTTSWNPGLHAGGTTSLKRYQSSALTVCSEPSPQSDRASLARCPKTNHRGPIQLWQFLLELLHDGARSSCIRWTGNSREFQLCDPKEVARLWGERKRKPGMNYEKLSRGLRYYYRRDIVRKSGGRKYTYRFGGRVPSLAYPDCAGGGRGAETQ
# Method in brief: as §1
# ELF3 = target: T11, ELF3 (Homo sapiens, UniProt P78545 1-371); details: protein: recombinant; tags: N-terminal GST; dsDNA, one strand shown
# T11 sequence: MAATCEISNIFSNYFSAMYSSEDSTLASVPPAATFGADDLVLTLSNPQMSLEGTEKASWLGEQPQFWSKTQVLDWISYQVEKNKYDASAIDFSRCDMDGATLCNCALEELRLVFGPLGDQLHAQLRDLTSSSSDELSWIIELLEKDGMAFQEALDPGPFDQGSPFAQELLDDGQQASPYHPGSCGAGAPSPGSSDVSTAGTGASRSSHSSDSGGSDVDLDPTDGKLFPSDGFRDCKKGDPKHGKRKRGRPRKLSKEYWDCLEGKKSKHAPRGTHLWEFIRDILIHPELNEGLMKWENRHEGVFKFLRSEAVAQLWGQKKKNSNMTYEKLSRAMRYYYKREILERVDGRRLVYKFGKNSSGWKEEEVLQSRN
# Method in brief: as §1
# CRX = CRX (Homo sapiens, UniProt O43186 1-299); details: protein: recombinant; tags: N-terminal GST; dsDNA, one strand shown
# Chain of CRX (O43186 whole entry): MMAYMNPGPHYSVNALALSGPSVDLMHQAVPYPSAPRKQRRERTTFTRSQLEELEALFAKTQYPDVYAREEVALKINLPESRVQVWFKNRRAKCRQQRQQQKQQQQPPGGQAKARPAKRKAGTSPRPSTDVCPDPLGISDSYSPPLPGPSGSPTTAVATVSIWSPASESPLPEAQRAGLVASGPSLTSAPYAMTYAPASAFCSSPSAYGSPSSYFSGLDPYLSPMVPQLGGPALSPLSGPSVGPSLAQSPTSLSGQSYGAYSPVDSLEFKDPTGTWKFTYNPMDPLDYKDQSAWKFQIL
# Method in brief: as §1
# ETV1 = ETV1 (Homo sapiens, UniProt P50549 1-477); details: protein: recombinant; tags: N-terminal GST; dsDNA, one strand shown
# Chain of ETV1 (P50549 whole entry): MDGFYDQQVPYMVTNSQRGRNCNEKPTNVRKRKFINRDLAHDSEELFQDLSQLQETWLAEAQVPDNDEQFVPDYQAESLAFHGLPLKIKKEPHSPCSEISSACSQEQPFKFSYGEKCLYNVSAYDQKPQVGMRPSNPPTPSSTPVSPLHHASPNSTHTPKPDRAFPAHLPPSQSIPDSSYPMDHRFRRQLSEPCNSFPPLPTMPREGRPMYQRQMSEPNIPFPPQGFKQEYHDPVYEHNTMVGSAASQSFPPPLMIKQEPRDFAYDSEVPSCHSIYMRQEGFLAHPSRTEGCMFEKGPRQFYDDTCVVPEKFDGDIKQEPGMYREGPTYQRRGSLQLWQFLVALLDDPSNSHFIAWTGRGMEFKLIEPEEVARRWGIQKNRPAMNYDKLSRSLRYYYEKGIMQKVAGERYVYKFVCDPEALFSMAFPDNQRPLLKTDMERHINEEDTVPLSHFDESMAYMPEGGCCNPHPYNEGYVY
# Method in brief: as §1
sequence,measurement,setting,value
TTGTTA,binding signal,FLI1,"1.32 fold enrichment (6-mer frequency, TF over GST control)"
same,binding signal,ELK1,"1.34 fold enrichment (6-mer frequency, TF over GST control)"
same,binding signal,GABPA,"1.32 fold enrichment (6-mer frequency, TF over GST control)"
same,binding signal,ERG,"1.33 fold enrichment (6-mer frequency, TF over GST control)"
same,binding signal,ELF1,"1.29 fold enrichment (6-mer frequency, TF over GST control)"
same,binding signal,EHF,"1.36 fold enrichment (6-mer frequency, TF over GST control)"
same,binding signal,SPI1,"1.26 fold enrichment (6-mer frequency, TF over GST control)"
same,binding signal,SPIB,"1.33 fold enrichment (6-mer frequency, TF over GST control)"
same,binding signal,ELK3,"1.47 fold enrichment (6-mer frequency, TF over GST control)"
same,binding signal,FEV,"1.3 fold enrichment (6-mer frequency, TF over GST control)"
same,binding signal,ETV5,"1.31 fold enrichment (6-mer frequency, TF over GST control)"
same,binding signal,HSF1,"1.34 fold enrichment (6-mer frequency, TF over GST control)"
same,binding signal,SPIC,"1.31 fold enrichment (6-mer frequency, TF over GST control)"
same,binding signal,ELF4,"1.32 fold enrichment (6-mer frequency, TF over GST control)"
same,binding signal,ELK4,"1.47 fold enrichment (6-mer frequency, TF over GST control)"
same,binding signal,ETV2,"1.35 fold enrichment (6-mer frequency, TF over GST control)"
same,binding signal,ELF3,"1.08 fold enrichment (6-mer frequency, TF over GST control)"
same,binding signal,CRX,"1.61 fold enrichment (6-mer frequency, TF over GST control)"
same,binding signal,ETV1,"1.35 fold enrichment (6-mer frequency, TF over GST control)"
